Here are results for 100 molecules from ChEMBL document CHEMBL1201862, “PubChem BioAssay data set” (2004).

The structures appear in SMILES notation. Screen size: about 400,000 compounds; about 2,100 (0.53%) were called active. Inconclusive results (about 14%) are left out. The rule behind the calls is not given here. For the sample, actives were picked, then their nearest neighbours and some compounds at random.

For the experiment, the target named is Ataxin-2 (Homo sapiens) (UniProt Q99700). Put plainly: qHTS for Inhibitors of ATXN expression. It is filed as functional. For orientation: In qHTS, concentration-response curves come from the screen itself.
Sequence of Ataxin-2 (Homo sapiens) (Q99700 whole entry): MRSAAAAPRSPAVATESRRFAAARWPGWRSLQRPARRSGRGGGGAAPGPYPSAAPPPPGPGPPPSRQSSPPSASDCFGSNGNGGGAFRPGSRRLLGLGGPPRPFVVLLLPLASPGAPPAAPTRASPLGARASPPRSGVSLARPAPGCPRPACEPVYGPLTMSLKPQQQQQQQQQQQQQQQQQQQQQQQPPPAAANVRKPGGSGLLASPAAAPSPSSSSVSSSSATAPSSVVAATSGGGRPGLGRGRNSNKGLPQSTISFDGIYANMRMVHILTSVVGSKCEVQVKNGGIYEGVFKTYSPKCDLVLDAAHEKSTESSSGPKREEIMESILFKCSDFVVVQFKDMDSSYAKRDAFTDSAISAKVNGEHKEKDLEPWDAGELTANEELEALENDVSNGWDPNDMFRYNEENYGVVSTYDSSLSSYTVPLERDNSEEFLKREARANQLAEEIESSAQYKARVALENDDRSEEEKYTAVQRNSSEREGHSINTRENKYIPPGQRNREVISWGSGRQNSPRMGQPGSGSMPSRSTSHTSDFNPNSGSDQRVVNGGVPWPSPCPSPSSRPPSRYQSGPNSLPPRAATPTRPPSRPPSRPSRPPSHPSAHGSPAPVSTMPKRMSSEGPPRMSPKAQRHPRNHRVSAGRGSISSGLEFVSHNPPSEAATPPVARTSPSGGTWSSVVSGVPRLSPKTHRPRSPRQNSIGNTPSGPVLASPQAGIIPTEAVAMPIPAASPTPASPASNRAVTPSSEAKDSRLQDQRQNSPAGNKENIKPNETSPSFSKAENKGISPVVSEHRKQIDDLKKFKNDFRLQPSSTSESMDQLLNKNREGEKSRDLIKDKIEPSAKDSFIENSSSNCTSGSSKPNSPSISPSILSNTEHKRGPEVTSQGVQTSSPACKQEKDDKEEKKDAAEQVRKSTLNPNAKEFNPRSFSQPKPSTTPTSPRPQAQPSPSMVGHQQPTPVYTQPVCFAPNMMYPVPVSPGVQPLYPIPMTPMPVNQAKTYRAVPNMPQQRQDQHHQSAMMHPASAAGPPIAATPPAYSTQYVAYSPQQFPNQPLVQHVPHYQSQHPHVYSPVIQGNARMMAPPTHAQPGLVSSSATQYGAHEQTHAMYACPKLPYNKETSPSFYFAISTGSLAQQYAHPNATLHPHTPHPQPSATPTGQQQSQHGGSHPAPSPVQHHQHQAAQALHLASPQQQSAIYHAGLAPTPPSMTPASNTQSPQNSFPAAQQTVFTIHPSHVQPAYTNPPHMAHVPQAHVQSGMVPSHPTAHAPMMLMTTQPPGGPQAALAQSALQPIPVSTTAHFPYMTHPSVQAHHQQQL
Regarding `C=CCCCCCCCCC(=O)NNC1CC(=O)N(c2ccccc2)C1=O` (stereo not given), the Potency entry is “inactive”.
The same measure for `COc1ccc(CCC(C)NCc2ccc(F)cc2)cc1` (stereo not given): “inactive”.
The same measure for `CCCCCn1c(N)c(C#N)c2nc3ccccc3nc21`: “inactive”; for `Clc1cccc(CNc2ccn3nc(-c4ccc(OCCN5CCOCC5)cc4)cc3n2)c1`: 28.2 µM (active).
To `O=C1CS/C(=N/N=C/c2ccccc2)N1Cc1ccco1` belongs “inactive”; to `O=C(Nc1ccc2nc3n(c(=O)c2c1)CCCCC3)c1c(F)ccc([N+](=O)[O-])c1F`, 8.91 µM (active); to `COc1ccc2oc(=O)c(-c3cn4ccc(C)cc4n3)cc2c1`, “inactive”.
As to `CN1CCN(c2ccc(-c3cc(NC=O)c4ncc(-c5ccc(F)c(Cl)c5)n4c3)cc2)CC1`, the Potency result is “inactive”.
Turning to `CN(C)c1ccc(-c2ccc3c(=O)c4ccccc4n(C)c3c2)cn1`, the Potency entry was “inactive”.
The same measure for `COc1cc(C2Nc3ccc4ccccc4c3C3=C2C(=O)CC(C)(C)C3)ccc1OCC(=O)O` (stereo not given): “inactive”; for `CCCCn1c(=O)[nH]c2nc3cc(NC(C)=O)ccc3nc2c1=O`: “inactive”; for `Cc1cccc(/N=C/c2cc(Br)cc(Cl)c2O)c1`: “inactive”.
The same measure for `O=C(Cc1ccccc1)Nc1nc(-c2ccc(F)c(F)c2)cs1`: “inactive”; for `CCCCn1c(-c2cccc(C)c2)nc2cc3nc(O)c(C(C)C)nc3cc21`: 31.6 µM (active).
In the case of `CC(C)(C)c1ccc(OCCCC(=O)Nc2cccc(S(=O)(=O)N3CCOCC3)c2)cc1`, the Potency was 28.2 µM (active).
To `Cc1cccn2c(=O)c3cc(S(=O)(=O)c4ccccc4)c(=N)n(Cc4ccco4)c3nc12` belongs “inactive”; to `O=C(Cn1c(SCCOc2ccc(Cl)cc2)nc2ccccc21)N1CCCCC1`, 39.8 µM (active); to `CN(CC(=O)Nc1ccc(Cl)cc1)C(=O)COc1ncnc2ccccc12`, “inactive”.
To `COc1cc(C(=O)OCc2ccc(C)cc2)cc(NC(=O)c2cccs2)c1OC` belongs “inactive”.
To `Cc1cccc(OCc2nnc(SCC(=O)O)n2-c2ccccc2)c1` belongs 39.8 µM (active).
As for `O=C(Cn1cc(C(F)(F)F)ccc1=O)NCc1ccc(F)cc1`, the Potency result is “inactive”.
The same measure for `O=[N+]([O-])c1ccc(-c2ccc(/C=N/Nc3nc(N4CCCCC4)nc(N4CCCCC4)n3)o2)cc1`: “inactive”; for `CCOC(=O)N1CCC(NC(=O)c2cc(C(=O)Nc3ccc(F)cc3F)ccc2CO)CC1`: “inactive”; for `CC(C)(C)C(=O)NC(=S)NNC(=O)c1sc2ccccc2c1Cl`: 31.6 µM (active).
As to `Cc1ncc(CO)c(/C=N/NC(=O)c2ccccc2Br)c1O`, the Potency result was “inactive”.
The same measure for `COc1ccc(-c2ccc3[nH]c4c(c3c2)CCN2C[C@@H]([C@H](C)O)[C@@H](N(C)C(=O)Nc3cc(Cl)cc(Cl)c3)C[C@@H]42)cc1`: 35.5 µM (active); for `C=CCn1c(SCCN2C(=O)c3ccccc3C2=O)nc2scc(-c3ccc(F)cc3)c2c1=O`: “inactive”; for `Cc1nn(Cc2ccccc2Cl)c(C)c1C(=O)N(C)CC(=O)Nc1cccc(F)c1`: “inactive”.
Regarding `CC1(c2ccccc2)NC(=O)N(CC(=O)NCc2cccc(Cl)c2)C1=O` (stereo not given), the Potency result was “inactive”.
The same measure for `CS(=O)(=O)c1ccc(C(=O)NNC(=O)c2ccccc2-n2cccc2)cc1`: “inactive”.
To `OC1=C2C(=Nc3ccccc3SC2c2ccc(Cl)c(Cl)c2)c2ccccc21` (stereo not given) belongs 31.6 µM (active).
The same measure for `O=C(O)COc1c(Cl)cc(/C=C2/NC(=O)NC2=O)cc1Br`: “inactive”; for `C[C@]12c3[nH]c4ccc(Cl)cc4c3CCN1C(=O)[C@@H](CC(=O)NCc1cccc(C(F)(F)F)c1)C[C@@H]2C(=O)N1CCOCC1`: 20 µM (active); for `Cc1cc2c(cc1C)NC(CC(=O)Nc1ccccc1)C(=O)N2` (stereo not given): “inactive”.
`COc1cc(/C=C2/C(=N)N3C(SC)=NSC3=NC2=O)ccc1OC(=O)c1ccco1`: the Potency entry was “inactive”.
To `CCOc1ccc(CCN2C(=O)C(=O)N([C@@H](CC(C)C)CN3CCC[C@@H]3CN3C(=O)C(=O)NC[C@@H]3Cc3ccccc3)C[C@@H]2CC(C)C)cc1` belongs 39.8 µM (active); to `O=C1N/C(=C/c2cccn2-c2ccc(F)cc2)C(=O)N1Cc1ccccc1`, “inactive”.
To `CCOc1ccccc1NC(=O)c1c(NC(=O)Cc2ccc(OC)cc2)sc2c1CCC2` belongs 25.1 µM (active); to `CCCn1/c(=N\C(C)=O)c(C(=O)OCC)cc2c(=O)n3ccccc3nc21`, “inactive”; to `CS(=O)(=O)c1nc(-c2ccccc2)cc(-c2ccccc2)c1C#N`, 31.6 µM (active).
The same measure for `CC(C)C[C@H](NC(=O)c1[nH]cnc1C(=O)NCCCCCNC(=O)OC(C)(C)C)C(=O)OC(C)(C)C`: 35.5 µM (active).
Regarding `ClCc1nc2ccccc2n1Cc1ccccc1`, the Potency entry is “inactive”.
To `COc1ccc(CNCCSc2nnnn2C)c(OC)c1OC` belongs “inactive”.
To `Nc1c(C(=O)Nc2ccc(F)cc2)sc2nc(-c3ccco3)ccc12` belongs “inactive”; to `COc1cccc(-c2nc(CS(=O)(=O)CC(=O)Nc3cccc(C)c3C)c(C)o2)c1`, 7.08 µM (active).
The same measure for `O=S(=O)(NCc1ccccc1)c1ccc(S(=O)(=O)N2CCCC2)cc1`: “inactive”; for `Cc1ccc(CNC(=O)CN(C)S(=O)(=O)c2ccc(F)cc2)cc1`: “inactive”; for `CCCn1c(O)c(C(=O)NCCc2ccc(OC)cc2)c(=O)c2ccccc21`: “inactive”.
Turning to `COc1ccc2nc3ccccc3[n+]([O-])c2c1`, the Potency result was “inactive”.
To `Cc1[nH]c2ccccc2c1C(c1ccccc1)c1cccs1` (stereo not given) belongs 39.8 µM (active); to `CCc1nnc(NC(=O)c2sc3nc4c(cc3c2N)CCCCC4)s1`, “inactive”.
Regarding `O=C(O/N=C1\CCS(=O)(=O)c2sccc21)c1ccccc1`, the Potency result is “inactive”.
Take `Nc1c(C(=O)NCCN2CCOCC2)c2nc3ccccc3nc2n1-c1cccc(F)c1`: the Potency entry was “inactive”.
To `Nc1ccc(/N=N\c2ccccc2)c(N)n1` belongs “inactive”; to `O=C(NC1CCCC1)c1[nH]nc2ccccc12`, “inactive”; to `Sc1nnc(-c2cc3c(s2)-c2ccccc2CC3)o1`, “inactive”.
The same measure for `CCOc1ccc(CCNC(=O)C2CC(=O)N(Cc3ccc(OC)cc3)C2)cc1OCC` (stereo not given): “inactive”.
For the molecule `Cc1ccc(NC(=O)Cc2ccc(Cl)cc2)nc1`, the Potency entry is “inactive”.
With `CC1CCN(CCCNC(=O)c2cc3c(Cl)nc4ccccc4c3s2)CC1`, the Potency is 39.8 µM (active).
The same measure for `O=C(Nc1cc(Cl)ccc1O)C1CC(c2ccccc2O)=NO1` (stereo not given): “inactive”; for `COc1ccc(S(=O)(=O)N2CCCC(C(=O)NCCCn3ccnc3)C2)cc1OC` (stereo not given): “inactive”; for `O=C(N/N=C/c1cc([N+](=O)[O-])ccc1O)c1ccc2c(c1)OCCO2`: 50.1 µM (active).
The same measure for `Cc1cc(Nc2cccc(O)c2)c2cccc(Br)c2n1`: 8.91 µM (active).
On to `O=C1Nc2cc(C(=O)N3CCOCC3)ccc2S/C1=C/c1ccccc1F`, for which the Potency result was “inactive”.
To `CCNc1cccc2c1C(=O)N(C)C2=O` belongs “inactive”; to `CCN(CC)c1ncnc2c1cnn2Cc1ccc(Cl)cc1`, “inactive”.
To `O=C(c1cnc2nc3ccccc3n2c1)c1cc(F)ccc1O` belongs “inactive”; to `Cc1ccc(NC(=O)c2cccc(Oc3ccc([N+](=O)[O-])cc3)c2)c(C(=O)O)c1`, “inactive”; to `COc1ccc(N2CCN(CCN3C(=O)c4ccccc4C3=O)CC2)cc1`, “inactive”.
To `COc1cccc(NC(=O)N2CCCC2C(=O)NCc2ccccc2F)c1` (stereo not given) belongs “inactive”.
`CC(C)N1CCc2c(sc(NC(=O)c3cc4cc([N+](=O)[O-])ccc4s3)c2C(N)=O)C1`: the Potency was 29.9 µM (active).
The same measure for `Nc1nc(N)c2cc(CNc3ccc(Cl)c(Cl)c3)ccc2n1`: 11.2 µM (active); for `CC(C)=CCc1c(-c2ccc(O)cc2O)oc2cc3c(c(O)c2c1=O)C=CC(C)(C)O3`: 39.8 µM (active).
Turning to `CC(C)(C)OC(=O)NCc1ccc(CNC(=O)c2[nH]cnc2C(=O)NC2CCN(C(=O)OC(C)(C)C)CC2)cc1`, the Potency was 20 µM (active).
To `COCCNc1nnc(SCC(=O)Nc2cc(C)on2)s1` belongs “inactive”; to `CCCN(CC(=O)Nc1ccccc1C)C(=O)c1ccc(N2CCCC2=O)cc1`, “inactive”; to `Nc1c(C(=O)CSc2ncccn2)c(=O)[nH]c(=O)n1C1CC1`, “inactive”.
The same measure for `CC1(C)CC(=O)C=C(Nc2cccc(C(F)(F)F)c2)C1`: “inactive”; for `CCN(CC)S(=O)(=O)c1cccc(C(=O)N/N=C(\C)c2ccc(O)cc2O)c1`: “inactive”.
The same measure for `CCCc1cc(C(=O)Nc2cc(C)on2)no1`: “inactive”.
Take `O=C(N/N=C/c1cn(CCOc2ccccc2)c2ccccc12)c1ccncc1`: the Potency result is “inactive”.
Regarding `Cn1c(=O)[nH]c(=O)c2c1nc(N1CCCCCC1)n2Cc1cccc2ccccc12`, the Potency is 44.7 µM (active).
To `CCN(CC)C(=O)c1ccc2c3c(cccc13)C(=O)N(CCc1ccc(OC)c(OC)c1)C2=O` belongs 28.2 µM (active); to `CCOC(=O)c1c(C)oc2c1c(/C=N/CCO)c(O)c1ccccc12`, “inactive”; to `O=C(O)c1cc(-c2ccc(-c3ccc(F)cc3)o2)nc2ccccc12`, “inactive”.
To `FC(F)(F)c1cc(CCN2CCNC[C@@H]2Cc2ccccc2)cc(C(F)(F)F)c1` belongs 25.1 µM (active).
The same measure for `COc1ccc(/C=C/c2nc(C#N)c(N3CCCCC3)o2)cc1OC`: “inactive”; for `COCCN(CCOC)C(=O)CSc1ccc(S(=O)(=O)N2CCN(C)CC2)cn1`: “inactive”.
For `O=C(NC(=S)Nc1ccc(N2CCCC2)cc1)c1ccc(F)cc1`, the Potency entry was “inactive”.
On to `O=C(Nc1ccc([N+](=O)[O-])cc1)Nc1ccc(OC(F)F)c(Cl)c1`, for which the Potency was 35.5 µM (active).
`CC(=O)N1CCCc2cc(S(=O)(=O)N(C)CC(=O)Nc3ccccc3)ccc21`: the Potency entry was “inactive”.
To `Brc1ccccc1OCCCN1CCCC1` belongs “inactive”.
`CCCN(C(=O)CCl)C1=CCCCC1`: the Potency is 5.97 µM (active).
To `C/C(Cl)=C\Cn1c(O)c(/N=N/C(=N)S)c2ccccc21` belongs 29.9 µM (active); to `Oc1c(Br)cc(Br)cc1/C=N\c1cccnc1`, “inactive”; to `O=C(NC1CCCC1)c1cccc2c1C(=O)c1ccc(/C=C/c3ccccc3)cc1S2(=O)=O`, “inactive”.
On to `CCc1c(C)c2cc(Cl)c(O)c(CN3CCCC3)c2oc1=O`, for which the Potency result is “inactive”.
Turning to `Cc1c(C(=O)Cc2ccccc2)n(C)c2ccccc12`, the Potency entry was “inactive”.
The same measure for `CN(C)C(CNc1ccc(S(C)(=O)=O)cc1[N+](=O)[O-])c1ccccc1` (stereo not given): “inactive”; for `CCCCc1c(-c2ccc(F)cc2)ncn1CCc1ccccc1OC`: 31.6 µM (active).
